In PMC5540273 (PLoS ONE, 2017):

What was measured:
Conditions in all cases: concentration: 1 μM, replicates: in singlicate; n = 1
[1] = system: FGFR4
[2] = system: FGR
[3] = system: FLT1
[4] = system: FLT3-autoinhibited
[5] = system: FLT3
[6] = system: FLT4
[7] = system: FRK
[8] = system: FYN
[9] = system: GAK
[10] = system: T1, GCN2(Kin.Dom.2,S808G)
T1 construct: gene EIF2AK4

[11] = system: GRK1
[12] = system: T2, GRK2
T2 construct: gene ADRBK1

[13] = system: T3, GRK3
T3 construct: gene ADRBK2

[14] = system: GRK4
[15] = system: GRK7
[16] = system: GSK3A
[17] = system: GSK3B
[18] = system: T4, HASPIN
T4 construct: gene GSG2

[19] = system: HCK
[20] = system: HIPK1
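Also: KINOMEscan kinase panel screen.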

SMILES	%Inh [1] [%]	%Inh [2] [%]	%Inh [3] [%]	%Inh [4] [%]	%Inh [5] [%]	%Inh [6] [%]	%Inh [7] [%]	%Inh [8] [%]	%Inh [9] [%]	%Inh [10] [%]	%Inh [11] [%]	%Inh [12] [%]	%Inh [13] [%]	%Inh [14] [%]	%Inh [15] [%]	%Inh [16] [%]	%Inh [17] [%]	%Inh [18] [%]	%Inh [19] [%]	%Inh [20] [%]
CNc1nccc(-c2c(-c3ccc(F)cc3)ncn2CCCN2CCOCC2)n1 [SB-222516]	0	10	1	14	15	5	0	0	0	0	22	0	23	0	0	0	14	8	0	0
Cc1cccc(-c2nc(Nc3ccc4[nH]nnc4c3)c3ccccc3n2)n1 [GW867587]	0	0	0	0	0	0	0	0	0	0	3	0	24	0	0	0	0	0	10	0
Oc1ccc2ncnc(Nc3ccc(OCc4ccccc4)cc3)c2c1 [GI262866]	66	4	29	0	60	21	0	7	0	15	7	0	6	18	0	0	0	17	0	0
Cn1ccc2ncnc(Nc3ccc(Oc4cccc(Cl)c4)c(Cl)c3)c21	0	0	0	17	0	18	4	1	0	28	25	51	0	7	20	22	23	21	25	32
CS(=O)(=O)CCNCc1nc(-c2ccc3ncnc(Nc4ccc(OCc5cccc(F)c5)c(Cl)c4)c3c2)cs1.Cl [GW583340]	0	11	10	0	0	0	0	35	19	0	0	0	28	0	0	0	1	0	0	0
O=C(CCO)NCCn1ccc2ncnc(Nc3ccc(Oc4cccc(C(F)(F)F)c4)c(Cl)c3)c21	0	5	0	0	0	0	0	0	0	0	13	0	0	0	0	6	0	0	36	19
Nc1nc(-c2ccccn2)c(-c2ccnc3ccccc23)s1 [GW548057]	0	9	34	0	0	0	0	11	47	0	1	0	58	0	0	8	5	26	4	17
Cl.c1ccc(Cn2ccc3cc(Nc4ncnc5ccccc45)ccc32)cc1 [GW275568]	8	21	24	11	0	8	0	25	25	0	9	0	0	0	0	11	7	1	0	3
Nc1nc(-c2ccc3c(N)n[nH]c3c2)cc(N2CCC[C@@H](C(=O)Nc3ccccc3)C2)n1.O=C(O)C(F)(F)F.O=C(O)C(F)(F)F [GSK2288359]	8	15	6	29	0	0	0	38	0	0	0	0	0	27	0	20	14	0	0	0
Fc1ccc(Nc2nccc(-c3c(-c4ccc(Cl)cc4)nn4ncccc34)n2)cc1F [GW829058]	5	12	8	14	40	1	32	7	14	3	22	11	18	21	35	0	31	37	15	33
